Test systems include T-47D breast; BT-549 breast; MDA-MB-435 melanoma; SW-620 colon; MCF7 breast; HCT-116 colon; HCC-2998 colon; KM12 colon; MDA-MB-468 breast.
What all share (test): NCI-60 one-dose screen, 48 h (100 = growth as untreated, 0 = no growth, -100 = all killed)
Common to all, as to conditions: 10 µM

About 83,000 compounds went through this panel and 20% of them were active in at least one assay; those are over-represented in the sample as a whole.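 Step 1: grow cells in 96-well plates. Step 2: add test compound at a single concentration. Step 3: incubate 48 h. Step 4: record percent growth.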 Values without a mark were called inactive. The source made the active and inactive calls. How the source made its calls: active means growth percent below 10; inactive means the rest.

`CC(=C(c1ccc(OCCN2CCCCCC2)cc1)c1ccc(OCCN2CCCCCC2)cc1)c1ccc(Cl)cc1`: the growth was -58.8% (active) in the experiment on T-47D breast; -65.5% (active) in the experiment on BT-549 breast; -100% (active) in the experiment on MDA-MB-435 melanoma; -61.1% (active) in the experiment on SW-620 colon; -79.6% (active) in the experiment with MCF7 breast; -61.9% (active) in the experiment with HCT-116 colon. The values for the growth with HCC-2998 colon, in the experiment on KM12 colon and in the experiment on MDA-MB-468 breast were -97.8% (active), -73% (active) and -91.6% (active), respectively.

In the case of `C=CC(=O)Nc1nc(-c2cccc(NS(=O)(=O)c3cccc4c(N(C)C)cccc34)c2)cs1`, the growth in the experiment with T-47D breast is 0.269% (active); in the experiment with BT-549 breast, -75.6% (active); with MDA-MB-435 melanoma, -92.4% (active); with SW-620 colon, -80.6% (active); in the experiment on MCF7 breast it was -82.1% (active); in the experiment with HCT-116 colon it was -90.3% (active). Also, the values for the growth with HCC-2998 colon, in the experiment on KM12 colon and in the experiment with MDA-MB-468 breast were -88.1% (active), -44% (active) and -87.8% (active), respectively.

For `CO[C@@H]1CSS[C@H]1Cn1nc(-c2ccc(Oc3ccccc3)cc2)c2c(N)ncnc21`, the growth in the experiment on T-47D breast was 17.8%; in the experiment with BT-549 breast, 63.8%; in the experiment with MDA-MB-435 melanoma, 17.3%; in the experiment on SW-620 colon it was 96.7%; in the experiment on MCF7 breast, 30.7%; in the experiment on HCT-116 colon, 31.7%. In addition, the values for the growth with HCC-2998 colon, with KM12 colon and in the experiment with MDA-MB-468 breast were 91.6%, 60% and 11.6%, respectively.

On to `Cc1ccc(-c2cc(C(=O)N=Nc3c(O)[nH]c4ccc(Br)cc34)c3ccccc3n2)cc1`, for which the growth was 75.2% with T-47D breast; 86.3% in the experiment on BT-549 breast; 45.1% in the experiment with MDA-MB-435 melanoma; 34.1% with SW-620 colon; 28.5% in the experiment on MCF7 breast; 27.4% with HCT-116 colon. The growth in the experiment with HCC-2998 colon was 45.5%; in the experiment on KM12 colon, 49.1%; in the experiment on MDA-MB-468 breast it was 31.2%.

For the compound `CS(=O)(=O)Nc1ccc(-c2ccc3c(c2)ncn3-c2ccc(NC(=O)Nc3ccc(Br)cc3)cc2)cc1`, the growth with T-47D breast was -8.48% (active); with BT-549 breast it was -36.5% (active); with MDA-MB-435 melanoma, -18% (active); in the experiment on SW-620 colon, 1.27% (active); in the experiment on MCF7 breast, -35.1% (active); with HCT-116 colon it was 2.46% (active). Moreover, the growth in the experiment on HCC-2998 colon was 18%; in the experiment on KM12 colon, 2.79% (active); in the experiment on MDA-MB-468 breast, -10.7% (active).

On to `CN(C)c1nc(NCCNS(=O)(=O)c2ccc(C(=O)/C=C/c3ccccc3)cc2)nc(Nc2ccc(F)cc2)n1`, for which the growth was 25.6% in the experiment with T-47D breast; 24.9% in the experiment with BT-549 breast; 4.21% (active) with MDA-MB-435 melanoma; -4.39% (active) with SW-620 colon; -82.8% (active) with MCF7 breast; -53% (active) in the experiment on HCT-116 colon. Besides, the growth in the experiment on HCC-2998 colon was -75.7% (active); in the experiment with KM12 colon it was -78.4% (active); in the experiment on MDA-MB-468 breast, 1.47% (active).

In the case of `CCN(CC)CCOc1ccc(C(=C(C)c2ccccc2)c2ccc(OCCN(CC)CC)cc2)cc1`, the growth is -85.3% (active) in the experiment with T-47D breast; 50.4% in the experiment on BT-549 breast; -83% (active) in the experiment on MDA-MB-435 melanoma; -4.84% (active) with SW-620 colon; -61.8% (active) in the experiment with MCF7 breast; 6.73% (active) in the experiment on HCT-116 colon. Further, the growth in the experiment with HCC-2998 colon is -5.25% (active); in the experiment on KM12 colon it was 0.838% (active); in the experiment with MDA-MB-468 breast it was -18.5% (active).

Turning to `CN(C)c1ccc(/C=C/c2nc3ccccc3c(=O)n2CC(=O)Nc2ccc(Cl)cc2)cc1`, the growth in the experiment with T-47D breast was 75.1%; in the experiment on BT-549 breast it was 26.6%; with MDA-MB-435 melanoma, 68.8%; in the experiment on SW-620 colon it was 61.9%; with MCF7 breast, 27.9%; with HCT-116 colon it was 56.8%. The growth in the experiment on HCC-2998 colon was 68%; in the experiment with KM12 colon, 55.1%; in the experiment with MDA-MB-468 breast, 31.3%.

For the compound `CCCS(=O)(=O)c1oc(-c2ccc(F)cc2)nc1S(=O)(=O)c1ccc(F)cc1`, the growth was -67.9% (active) in the experiment on T-47D breast; -32.1% (active) in the experiment on BT-549 breast; -80.3% (active) with MDA-MB-435 melanoma; -77.6% (active) in the experiment on SW-620 colon; -65.7% (active) in the experiment with MCF7 breast; 3.42% (active) in the experiment with HCT-116 colon. For the same compound, the growth with HCC-2998 colon was -59.8% (active); in the experiment on KM12 colon, 41.8%; in the experiment on MDA-MB-468 breast it was -91.4% (active).

`C/C(=N\N=C\c1ccc(Cl)c([N+](=O)[O-])c1)c1ccc2c(c1)Nc1ccccc1S2`: the growth with T-47D breast is 41.3%; in the experiment on BT-549 breast it was 58.4%; in the experiment with MDA-MB-435 melanoma, 49.9%; with SW-620 colon, 6.06% (active); in the experiment with MCF7 breast it was 6.3% (active); with HCT-116 colon, 19.4%. The growth with HCC-2998 colon is 8.71% (active); with KM12 colon, 29.4%; with MDA-MB-468 breast, -29.3% (active).

Take `COc1cc2c(cc1OC)/C(=C\c1sc(Nc3ccc(O)cc3)nc1O)C(C(=O)O)=N2`: the growth in the experiment on T-47D breast was 46.7%; in the experiment with BT-549 breast, 57.2%; in the experiment on MDA-MB-435 melanoma it was -77.3% (active); in the experiment with SW-620 colon it was 26.8%; with MCF7 breast, 12.3%; with HCT-116 colon it was 21.4%. The results for the growth with HCC-2998 colon, in the experiment with KM12 colon and with MDA-MB-468 breast were 36.7%, 20.9% and -1.14% (active), respectively.

On to `CCCCSc1nc(Nc2ccc(/C(C)=N/NC(N)=S)cc2)c(C#N)c(-c2ccccc2)n1`, for which the growth in the experiment with T-47D breast was 45.9%; in the experiment with BT-549 breast it was 31.1%; in the experiment on MDA-MB-435 melanoma, 65.4%; in the experiment with SW-620 colon, 56.8%; with MCF7 breast it was 30.7%; with HCT-116 colon, 24.6%. Further, the figures for the growth in the experiment on HCC-2998 colon, in the experiment on KM12 colon and in the experiment with MDA-MB-468 breast were 53.1%, 72.4% and -28.4% (active), respectively.

Take `CCOC(=O)CNC(=O)CN(Cc1ccccc1)C(=O)[C@@]1(C)CCC[C@]2(C)[C@H]3CC4C(C(C)C)=C[C@]3(CC[C@H]21)[C@@H]1C(=O)CCC(=O)[C@H]41`: the growth with T-47D breast was 52.2%; in the experiment on BT-549 breast, 67.8%; with MDA-MB-435 melanoma, 70.6%; in the experiment on SW-620 colon, 49.8%; with MCF7 breast, 13.1%; in the experiment with HCT-116 colon, 36.5%. Also, the growth with HCC-2998 colon was 37.8%; with KM12 colon, 77.7%; in the experiment on MDA-MB-468 breast, 3.12% (active).

With `CNC(=O)c1cccc(N2CCc3c2ccc(NC(=O)Nc2ccc(N4CCN(C)CC4)c(C(F)(F)F)c2)c3F)c1`, the growth was 94.5% in the experiment with T-47D breast; 11.6% with BT-549 breast; -96.1% (active) in the experiment on MDA-MB-435 melanoma; -71.7% (active) in the experiment with SW-620 colon; -79.8% (active) in the experiment on MCF7 breast; -95.3% (active) with HCT-116 colon. The growth in the experiment with HCC-2998 colon was -94.1% (active); in the experiment on KM12 colon, -88.1% (active); with MDA-MB-468 breast, 90.4%.

For the compound `CC(=O)Nc1ccc(-n2cnc3cc(-c4ccc(NS(C)(=O)=O)cc4)ccc32)cc1`, the growth in the experiment with T-47D breast was 63.2%; in the experiment on BT-549 breast, 75.4%; in the experiment with MDA-MB-435 melanoma it was 51.7%; in the experiment on SW-620 colon, 71.5%; with MCF7 breast, 16.8%; with HCT-116 colon, 33.9%. Also, the growth with HCC-2998 colon is 21.5%; in the experiment on KM12 colon it was 39.8%; in the experiment on MDA-MB-468 breast, 54.6%.

Take `COc1cc(/C=C/C(=O)c2cc(OC)c(OC)c(OC)c2)ccc1Oc1nc(Nc2ccc(F)cc2)nc(N(C)C)n1`: the growth with T-47D breast was 25.9%; in the experiment with BT-549 breast, -89.8% (active); with MDA-MB-435 melanoma, -62.4% (active); in the experiment with SW-620 colon it was 1.14% (active); in the experiment on MCF7 breast, 2.35% (active); in the experiment with HCT-116 colon, -77.6% (active). Further, the values for the growth in the experiment on HCC-2998 colon, in the experiment with KM12 colon and in the experiment on MDA-MB-468 breast were -81.5% (active), -41.1% (active) and -39.6% (active), respectively.

As for `S=c1nc(-c2ccccc2)cc(-c2cc3ccccc3nc2Cl)[nH]1`, the growth in the experiment with T-47D breast is 78.1%; in the experiment on BT-549 breast, 51.9%; in the experiment with MDA-MB-435 melanoma, -10.8% (active); with SW-620 colon it was 48.3%; in the experiment on MCF7 breast, 45.1%; in the experiment with HCT-116 colon, 31.5%. Moreover, the growth was 104% in the experiment on HCC-2998 colon, 64.2% with KM12 colon and 66.8% with MDA-MB-468 breast.

`COc1ccc2[nH]c(O)c(N=NC(=O)COc3ccc(NC(=O)Nc4ccc(Cl)cc4)cc3)c2c1`: the growth is 83.8% in the experiment with T-47D breast; 76% in the experiment on BT-549 breast; -52% (active) with MDA-MB-435 melanoma; 4.49% (active) in the experiment with SW-620 colon; 1.75% (active) with MCF7 breast; -33.8% (active) in the experiment with HCT-116 colon. The growth was -14.3% (active) in the experiment on HCC-2998 colon, 4.25% (active) in the experiment on KM12 colon and -52.3% (active) in the experiment with MDA-MB-468 breast.

As for `Cc1nc(Nc2nc(C)c3ccc(OCCN4CCOCC4)cc3n2)[nH]c(=O)c1C`, the growth in the experiment with T-47D breast is -10.5% (active); in the experiment with BT-549 breast it was -74.2% (active); in the experiment with MDA-MB-435 melanoma, -50.8% (active); with SW-620 colon, 8.56% (active); in the experiment with MCF7 breast it was 0.281% (active); in the experiment with HCT-116 colon, 6.7% (active). The growth with HCC-2998 colon is -72.8% (active); with KM12 colon, 6.49% (active); in the experiment with MDA-MB-468 breast, -72.8% (active).

Values taken from PubChem BioAssay (NCI).
